Screening data: PubChem BioAssay, National Center for Advancing Translational Sciences (NCATS)
Sm TGR block: inhibitors of Schistosoma mansoni thioredoxin glutathione reductase; Q962Y6; 360,000 compounds, 3% hits; purified TGR, DTNB reduction, TNB absorbance 405 nm; AID 485364; Potency, µM (doses to about 114 µM), inactives show at the top dose activity change, negative = inhibition, hits mostly inhibitors; further: potency means the concentration at half of the fitted maximal effect; on the % scale 0 is the no-effect control and ±100 the full control effect; nearly all actives have a fitted effect of over 60% in size
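First, TGR (20 nM dispensed) and NADPH were mixed with compound. Second, a 15 min room-temperature incubation followed. Third, further NADPH and then DTNB were added to start the reaction. Finally, TNB absorbance was monitored kinetically.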
Cycloheximide cs: counter-screen hit for Shiga toxin inhibitors, cycloheximide. max response, %. cell reporter, cycloheximide protein synthesis inhibition counterscreen. 300,000 compounds, 12% hits; in the data active means max response mostly above about 13%, no sharp cut-off; inactive means mostly below about 14%; further: read at 38.3 µM for the half of the compounds with a filed dose; 0% is about no effect
Pf growth 48h: inhibits P. falciparum growth in the first generation, 48 h. P. falciparum luciferase growth in erythrocytes, 48 h. Potency, µM (doses to about 28.7 µM), for inactives: at the highest dose activity change, negative = inhibition, usual class: inhibitors. 310,000 compounds, 5.9% hits; further: potency means the concentration at half of the fitted maximal effect; on the % scale 0 is the no-effect control and ±100 the full control effect
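A one-generation exposure of luciferase-tagged malaria parasites in RPMI 1640/Albumax erythrocyte culture, 37 C and 5% CO2. Inhibition is inferred from decreased luminescence after adding detection reagent.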
Pf growth 96h: P. falciparum growth inhibition at 96 hour, primary screen for plastid delayed-death inhibitors; 320,000 compounds, 6.9% hits; Potency, µM (top dose mostly 28.7 µM), inactives show top-dose activity change, negative = inhibition, usual class: inhibitors; P. falciparum luciferase reporter growth, 96 h; further: potency means the concentration at half of the fitted maximal effect; on the % scale 0 is the no-effect control and ±100 the full control effect
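Two parasite generations (96 h, 37 C, 5% CO2) of compound exposure in infected erythrocytes (0.05% parasitemia, 2% hematocrit). Luciferase-reporter P. falciparum; decreased luminescence indicates inhibited growth, aimed at apicoplast-acting delayed death.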
NS1 inh: inhibitors of influenza NS1 protein function. Potency, µM (highest dose often 46.1 µM), without a hit: at the highest dose activity, positive = more growth. AID 2326. 270,000 compounds, 0.4% hits; calls by dose curve; further: potency means the concentration at half of the fitted maximal effect; actives are rising curves; nearly all actives have a fitted effect of over 50% in size
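Compounds were scored for reversing the slow growth caused by influenza A NS1 in S. cerevisiae, measured by optical density at 600 nm. Assay medium contained 2% galactose at pH 6.0; NS1-free yeast of the same strain were the positive control.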
Shiga toxin inh: inhibitors of Shiga toxin in Vero cells; Vero cells, Shiga toxin protein synthesis inhibition reporter; inhibition, % at 38.7 µM; 290,000 compounds, 9.2% hits; AID 2315; in the data active means inhibition mostly above about 28%, no sharp cut-off; inactive means mostly below about 43%; further: 0% is about no effect
* marks the source's active call; other numbers are inactive results; ? = inconclusive; . = no result shown; [ ] = dose if it differs, or a comment. Sampled rows, rich in hits. Any-hit rate of the full collection: about 21%. Unless noted, the call rests on the fitted dose curve; in most records, active means well fitted curve in the direction sought with a large enough effect; inconclusive means small, poorly fitted or top-dose-only effect, or another doubt; inactive means no such curve, though single readings can be large; an effect the other way counts as inactive or inconclusive.

SMILES | Sm TGR block | Cycloheximide cs | Pf growth 48h | Pf growth 96h | NS1 inh | Shiga toxin inh
CC(=O)Nc1ccc(C(=O)Nc2nc(-c3ccccn3)cs2)cc1 | ? | 19 | ? | ? | 14% | 40
O=C(CSc1nnc(CCc2nc3ccccc3[nH]2)n1-c1ccccc1)NCc1ccccc1 | 12% | 4 | ? | 10µM* | -15% | -1
CCCCOC(=O)Nc1ccc(S(=O)(=O)Nc2onc(C)c2C)cc1 | 7% | -3 | -2% | -11% | -37% | 11
CCc1cc(C)cc(OCCOc2ccccc2/C=N/NC(C)=O)c1 | 6% | 1 | -12% | 3% | -19% | -4
CCOC(=O)N1CCN(C(=O)c2ccc3c(c2)NC(=O)/C(=C\c2ccc(OC)c(OC)c2)S3)CC1 | 1% | -1 | ? | 13µM* | 9% | -5
O=C(c1ccc(S(=O)(=O)N2CCCCC2)cc1)N1CCc2ccccc2C1 | -1%[57.1 µM] | 1 | ? | 3.3µM* | -10% | -22
Cc1ccc(C)c(N2CCN(C(=O)c3ccc(CS(=O)Cc4ccc(Cl)cc4)o3)CC2)c1 (stereo not drawn) | ? | -4 | 19% | 33% | 17% | -8
COc1cccc(C(=O)NC23CC4CC(CC(C4)C2)C3)c1 | -1% | 15* | 39% | -20% | -20% | 18
COc1cccc(C2CC(c3cccs3)=NN2C(=O)c2ccco2)c1O (stereo not drawn) | 5% | -1 | ? | ? | -16% | -13
CC(Sc1ccc(S(=O)(=O)N2CCCC2)cn1)C(N)=O (stereo not drawn) | -6% | . | -5% | -13% | . | .
O=C(O)CC/C(=N\NC(=O)CNC(=O)c1cccc(Cl)c1)c1ccccc1 | -3% | 11 | -11% | 5% | . | -2
NC(=O)c1ccccc1-c1nc(-c2ccccc2)no1 | 1% | 44* | 88% | 147% | -15% | 95*
O=C(C1CC(c2ccc(F)cc2)=NO1)N1CCCc2ccccc21 (stereo not drawn) | -1% | 0 | 20% | 2.1µM* | -8% | 17
COc1ccc(C(CNC(=O)C(=O)NC2CCCCC2)N2CCN(C)CC2)cc1 (stereo not drawn) | 7% | . | -27% | 2% | . | .
Clc1ccc(-c2c[nH]c3ccccc23)nn1 | 3% | 5 | -50%[1.15 µM] | 39% | 4% | 50
CC(=O)N1c2ccc(S(=O)(=O)N3CCCCC3)cc2CC1C(=O)Nc1ccc(C)cc1 (stereo not drawn) | -22% | -2 | -29% | ? | -3% | -5
COc1ccc(/C=N/NC(=S)Nc2ccccc2)cc1 | 1%[57.1 µM] | 55* | ? | 193% | 7% | 75*
CCCNC(=O)c1cc2n(n1)CCCN(Cc1ccc(F)cc1)C2=O | 5% | . | . | . | . | .
CCCC(=O)NCC(c1cccs1)S(=O)(=O)c1ccc(C)cc1 (stereo not drawn) | -17% | -4 | 14% | ? | -18% | -10
COc1cc(COC(=O)c2cnc(C)cn2)c(OC)cc1Br | -12% | 1 | 0% | 9% | -1% | -6
Nc1ccc(-c2ncc(-c3ccccc3)o2)cc1 | 13% | 1 | 9.3µM* | ? | 1% | -6
O=C(C1CC(=O)N(c2ccc(F)cc2)C1)N1CCCCC1 (stereo not drawn) | 1% | 7 | 6% | 1% | 13% | 0
O=C(Nc1ccc2nc3n(c(=O)c2c1)CCCCC3)c1cccc(C(F)(F)F)c1 | -13% | . | . | . | . | .
COc1ccccc1P(=O)(Cc1ccccc1[N+](=O)[O-])c1ccccc1 (stereo not drawn) | -1% | -3 | -25% | ? | 8% | -5
CC1=NN(c2nc(-c3ccccc3)cs2)C(=O)C1N=Nc1ccccc1 (stereo not drawn) | 8% | 43* | 11% | 45% | . | 53*
SMILES | Sm TGR block | Cycloheximide cs | Pf growth 48h | Pf growth 96h | NS1 inh | Shiga toxin inh
Cc1ccc(NC(=O)c2ncn[nH]2)cc1 | . | 19* | 51% | -24% | -2% | 40
CN(C)S(=O)(=O)c1cccc(NC(=O)c2cc(-c3cccs3)nn2-c2ccccc2)c1 | 5% | 5 | ? | 15µM* | ? | -18
CCOC(=O)c1c(NC(=O)CSc2nnnn2-c2ccccc2OCC)sc2c1CC(C)(C)NC2(C)C | 5% | . | 10µM* | 8.3µM* | . | .
O=C(Nc1nnc(SCc2ccccc2F)s1)C1=COCCO1 | -3% | 57* | 21% | 37% | -21% | 116*
COc1ccc(Cc2noc(CN(C)Cc3ccc(-n4cccn4)cc3)n2)cc1OC | -7% | -3 | -15% | 2.1µM* | -6% | -16
COC(=O)c1scc(C)c1NC(=O)C1CCCCC1 | 11% | -6 | 5% | 15% | 2% | 10
S=C(NC1CCCCC1)c1ccc2c(c1)OCO2 | 0% | 22* | 27% | 68% | 0% | 66*
O=C(N/N=C/c1ccc(OC(=O)c2cccs2)cc1)c1cccc(F)c1 | 0% | 47* | 58% | 31% | 1% | 31
Cc1cccc(C)c1NC(=O)CNC(=O)C(Cc1ccccc1)NC(=O)c1ccccc1 (stereo not drawn) | -28% | -2 | ? | ? | 10% | -4
Cn1cc(CN2CCC(O)CC2)c(-c2ccc(Oc3ccccc3)cc2)n1 | -29% | -3 | -4% | 9.3µM* | -2% | -4
Cc1ccc(NC(=S)N=Nc2c(O)n(C)c3ccc(S(=O)(=O)N4CCOCC4)cc23)cc1 | 3% | -5 | 2.6µM* | ? | ? | -3
CCCNC(=O)COC(=O)c1ccccc1OCC(=O)Nc1ccc(Br)cc1 | 1% | -5 | -6% | -8% | 5% | -8
COc1ccc(/C=N/NC(=O)c2ccccc2O)cc1CN1CCOCC1 | 0% | 7 | 0% | 7% | 0% | 40
COc1ccc(C2c3[nH]c4ccccc4c3C[C@H]3C(=O)N(C4CCN(Cc5ccccc5)CC4)CC(=O)N23)c(OC)c1 (stereo partly drawn) | -8% | -2 | 0.83µM* | 1µM* | 9% | -7
O=C(Cn1cnc2ccccc2c1=O)c1ccc2ccccc2c1 | -4% | 56* | 71% | 29% | -45% | 68*
O=S1(=O)C2CC3C=CC2(CN1Cc1cccc(F)c1)O3 (stereo not drawn) | . | 5 | . | . | . | 18
CCN(C(=O)CSc1nnc(-c2c[nH]c3ccccc23)n1C1CC1)C1CCS(=O)(=O)C1 (stereo not drawn) | 0% | . | ? | ? | . | .
CCOC(=O)CN(C(=O)COc1nc(-c2ccccc2)cc(C)c1C#N)c1cccc(OC)c1 | 2% | 1 | 7.4µM* | 12µM* | 9% | 0
COc1c(C)cc(NC(=O)c2ccc3c(c2)NC(=O)CO3)cc1C | -1% | 5 | ? | ? | . | -15
CCCc1nnc(SCc2cc(=O)c3c(C)cc(C)cc3[nH]2)n1C | -2% | . | . | . | . | .
OC[C@H]1OC(Nc2ccc(N=Nc3ccccc3)cc2)[C@@H](O)[C@@H](O)[C@@H]1O (stereo partly drawn) | 8% | 37* | 162% | 200% | 4% | 112*
CCN(CC(=O)Nc1cc(Cl)ccc1Cl)C(=O)c1ccc(-n2cccn2)cc1 | 2% | . | 19% | 44% | . | .
COc1ccccc1NC(=O)Nc1ccc(C(=O)N2CCCCC2)cc1 | 1% | 27* | 181% | 329% | -2% | 80*
